Test [1] is described as follows: S16 Schwann cell viability assay (CellTiter-Glo assay) (AID 624031).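 Further: native untransfected S16 rat Schwann cells; cellular ATP luminescence as a viability measure; nearly all actives have a fitted effect of over 70% in size.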 In short, it runs like this: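 Cells were seeded at 500-750 per well in phenol red-free DMEM with 10% FBS and left overnight. Compounds or DMSO were pinned in, incubation ran 24 h at 37 °C/5% CO2, then CellTiter-Glo reagent was added and luminescence measured.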
(In general: In ATP-based viability assays light output follows the ATP content of the culture.)

The nature of test [2]: S16 Schwann cell PMP22 intronic element firefly luciferase assay (AID 624032). Further: nearly all actives have a fitted effect of over 30% in size. In short, it runs like this: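 Rat S16 Schwann cells stably carrying firefly luciferase driven by a PMP22 intronic element, in 10% FBS, treated 24 h at 37 C. ONE-Glo luminescence normalized to PTC124 control and DMSO (0%); curves classed by r2, magnitude and activity.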
In another test the test system is AA1029. The test is described as follows: qHTS profiling for inhibitors of Plasmodium falciparum proliferation (AID 504749). Further: nearly all actives have a fitted effect of over 60% in size. Further: potency means the concentration at half of the fitted maximal effect. Particulars: P. falciparum in erythrocytes, SYBR Green DNA, 72 h; series mostly up to 28.7 µM. In a few lines:
(§1)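 SYBR Green fluorescence (ex 485 nm, em 535 nm) reports parasite DNA after 72 h compound exposure of infected red cells at 0.3% parasitemia, 2.5% hematocrit; signal normalized to 0.29 uM artemisinin and vehicle wells.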
On the technique in general: qHTS replaces the single test concentration by a dilution series.

A further test has as its system CP297. Described as above. Particulars: P. falciparum in erythrocytes, SYBR Green DNA, 72 h; series mostly up to 28.7 µM. In a few lines:
as §1

In a further test the test system is CP315. The description is as above. Particulars: P. falciparum in erythrocytes, SYBR Green DNA, 72 h; series mostly up to 28.7 µM. In short, it runs like this: as §1
Another test deals with JCK. Described as above. Particulars: P. falciparum in erythrocytes, SYBR Green DNA, 72 h; series mostly up to 28.7 µM. In short, it runs like this: as §1
The target in test [3] is Calcium and integrin-binding protein 1 (Homo sapiens) (UniProt Q99828). The experiment in a line: Confirmatory qHTS for Identification of Calcium Integrin Binding Protein 1 (CIB1) Competitor (AID 1508617). Further: nearly all actives have a fitted effect of over 65% in size. In a few lines: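 Fluorescence polarization competition: CIB1-GST (1 uM final) in 5 mM HEPES pH 7.4, 125 mM NaCl, 5 mM CaCl2, 0.01% Tween20 preincubated 15 min RT with compound (up to 114 uM), then FITC-alphaIIb peptide (100 nM) added, 15 min RT.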

Test [4] in a line: NCATS anti-infectives library activity on HEK293 viability as a counter-qHTS vs the C. elegans viability qHTS (AID 1745854).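 Further: HEK293 cells exposed to compounds for 24 hr before the viability read.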 In short, it runs like this:
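Compound titrations (final up to 41.7 uM) were incubated with HEK293 cells for 24 hr at 37C under 5% CO2. Viable cells were quantified with CellTiter-Glo after 10 min at ambient temperature.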

For test [5], the system named is Zika virus NS2B-NS3 protease (unlinked complex). The test is described as follows: Confirmatory screen GU AMC qHTS for Zika virus inhibitors (AID 1347153).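 Further: enzyme at 25 nM with substrate at 10 µM below its Km of 18.3 µM; potency means the concentration at half of the fitted maximal effect; nearly all actives have a fitted effect of over 70% in size.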 In a few lines:
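Noncovalent NS2B hydrophilic domain/NS3 protease complex (25 nM) in 10 mM Tris-HCl pH 8.0, 0.01% Tween 20 was preincubated 15 min at room temperature with compounds. Then 10 µM AMC substrate (Km 18.3 µM) was added; fluorescence was read over 15 min and fitted to a 4-parameter Hill equation.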

A short description of test [6]: Confirmatory screen GU Rhodamine qHTS for Zika virus inhibitors qHTS (AID 1347157). Further: potency means the concentration at half of the fitted maximal effect; nearly all actives have a fitted effect of over 70% in size. In short, it runs like this: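 Buffer 10 mM Tris-HCl pH 8.0, 0.01% Tween 20. Unlinked protease 25 nM; compound preincubation 15 min, RT, protected from light. Substrate Rhod110, 1.5 microM; ~15% conversion in 15 min.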
Test [7] is described as follows: S16 Schwann cell PMP22 intronic element beta-lactamase assay (AID 624044; calls by dose curve; further: nearly all actives have a fitted effect of over 15% in size). In a few lines: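 Beta-lactamase reporter under a PMP22 intronic regulatory element in stable S16 rat Schwann cells; 24 h compound exposure. 460 nm blue signal normalized between DMSO (0%) and potassium clavulanate, with 535 nm FRET tracking viability; curves classed by r2 and response.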

The subject of a further test is ATS189. The test is described as follows: qHTS profiling for inhibitors of Plasmodium falciparum proliferation (AID 504749). Further: nearly all actives have a fitted effect of over 60% in size. Further: potency means the concentration at half of the fitted maximal effect. The settings on record: P. falciparum in erythrocytes, SYBR Green DNA, 72 h; series mostly up to 28.7 µM. In short, it runs like this: as §1
In a further test the test system is CP191. The description is as above. Particulars: P. falciparum in erythrocytes, SYBR Green DNA, 72 h; series mostly up to 28.7 µM. In short, it runs like this: as §1
The subject of the next test is DIV14. Described as above. The settings on record: P. falciparum in erythrocytes, SYBR Green DNA, 72 h; series mostly up to 28.7 µM. In a few lines:
as §1

In another test the test system is DIV17. The test is described as above. Particulars: P. falciparum in erythrocytes, SYBR Green DNA, 72 h; series mostly up to 28.7 µM. In a few lines: as §1
Another test deals with P93_24. The description is as above. Particulars: P. falciparum in erythrocytes, SYBR Green DNA, 72 h; series mostly up to 28.7 µM. In short, it runs like this: as §1
A further test concerns TAB165. The description is as above. Particulars: P. falciparum in erythrocytes, SYBR Green DNA, 72 h; series mostly up to 28.7 µM. In short, it runs like this:
as §1

Test [8] in a line: Counterscreen qHTS for small molecule stabilizers of the endoplasmic reticulum resident proteome: GLuc-NoTag assay (AID 1508627).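 Further: SH-SY5Y cells given compound then 100 nM thapsigargin to empty ER calcium.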 In short, it runs like this:
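Counterscreen line: SH-SY5Y-GLuc-NoTag. Seed, 5 h; compound, 19 h; thapsigargin 100 nM, 4 h; 37C/5% CO2. Readout: secreted GLuc luminescence, coelenterazine 0.07x final, no lysis.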
(The purpose of a counterscreen is to sort out artefacts and off-target activity.)

A short description of test [9]: qHTS Assay for Identification of Small Molecule Agonists for Thrombopoietin (TPO) Signaling Pathway (AID 917). In short, it runs like this: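 Stimulation at the TPO EC50 (26 pM final) was used to detect activators. Ba/F3 mouse cells bearing human TPO receptor and a luciferase reporter under the Glycoprotein IIb promoter were exposed to compounds for 24 hrs at 37 C.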

The target of test [10] is Muscarinic acetylcholine receptor M1 (Rattus norvegicus) (UniProt P08482). The test is described as follows: qHTS Assay for Antagonists of Acetylcholine Muscarinic M1 Receptor: Measurement of IP-One Response (AID 944). Further: nearly all actives have a fitted effect of over 75% in size. In a few lines: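 Antagonism was measured as loss of carbachol-driven (EC80) IP1 accumulation in CHO cells carrying rat M1, using a homogeneous IP-One TR-FRET kit read at 620 and 665 nm.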

SMILES strings stand for the structures. Inconclusive results are not listed. Activity calls are given as the source filed them. Unless noted, the call rests on the fitted dose curve; in most records, active means well fitted curve in the direction sought with a large enough effect; inconclusive means small, poorly fitted or top-dose-only effect, or another doubt; inactive means no such curve, though single readings can be large; an effect the other way counts as inactive or inconclusive.

Muscarinic acetylcholine receptor M1 (Rattus norvegicus), sequence (P08482 whole entry, looked up): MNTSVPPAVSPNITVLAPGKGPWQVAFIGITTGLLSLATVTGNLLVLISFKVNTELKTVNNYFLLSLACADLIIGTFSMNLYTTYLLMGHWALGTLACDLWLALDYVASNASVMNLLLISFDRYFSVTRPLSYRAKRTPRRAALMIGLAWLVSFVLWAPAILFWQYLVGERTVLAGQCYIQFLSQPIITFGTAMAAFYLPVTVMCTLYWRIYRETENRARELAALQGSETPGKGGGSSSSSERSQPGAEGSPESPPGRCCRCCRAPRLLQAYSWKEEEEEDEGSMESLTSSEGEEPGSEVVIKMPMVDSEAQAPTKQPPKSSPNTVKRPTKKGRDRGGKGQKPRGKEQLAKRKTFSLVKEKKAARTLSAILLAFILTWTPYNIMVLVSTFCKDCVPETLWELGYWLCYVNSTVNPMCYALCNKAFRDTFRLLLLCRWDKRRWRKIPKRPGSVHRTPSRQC
Calcium and integrin-binding protein 1 (Homo sapiens), sequence (Q99828 whole entry, looked up): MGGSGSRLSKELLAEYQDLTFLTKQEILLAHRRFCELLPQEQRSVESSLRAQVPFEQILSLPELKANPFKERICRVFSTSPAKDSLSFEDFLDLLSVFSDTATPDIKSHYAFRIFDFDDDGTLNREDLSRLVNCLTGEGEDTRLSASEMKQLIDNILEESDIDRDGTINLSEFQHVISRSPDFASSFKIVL

With `CCCCC(=O)N(Cc1ccc(-c2ccccc2-c2nn[nH]n2)cc1)C(C(=O)O)C(C)C` (stereo not given), the compound was called inactive in [1]. Moreover, the Potency result (in test [2]; in the test with AA1029; in the test with CP297; in the test on CP315; in the test with JCK) was “inactive” each time.

`Cn1cnc(-c2nccc3c(=O)[nH]c(OCCCC(F)(F)F)nc23)c1`: the result in test [3] was inactive.

Take `CN(C)CC(=O)Nc1ccc2[nH]c(=O)c3ccccc3c2c1`: the outcome in test [4] was inactive.

As to `CN(Cc1ccc(C(=O)O)cc1)c1ccc(OCc2c(-c3c(Cl)cccc3Cl)noc2C2CC2)nc1C(F)(F)F`, the figures for the Potency in test [5] and in [6] were 13.9 µM (active) and 2.21 µM (active), respectively.

On to `O=C(CC1NCCC[C@H]1O)Cn1cnc2cc(Br)c(Cl)cc2c1=O` (stereo not given in full), for which the call in test [1] was inactive. Moreover, the Potency entry in test [2] and in [7] was “inactive” in each case. Also, the Potency is 1 µM (active) in the test on AA1029; 4.47 µM (active) in the test with ATS189; 2.82 µM (active) in the test on CP191; 3.38 µM (active) with CP297; 3.01 µM (active) with CP315; 3.01 µM (active) with DIV14. For the same compound, the Potency was 3.38 µM (active) in the test on DIV17, 2.82 µM (active) with JCK, 1.41 µM (active) in the test with P93_24 and 1 µM (active) in the test with TAB165.

In the case of `O=C(O)c1ccc(O)c2ncc(N3CCCN(CCc4cccc5ccccc45)CC3)cc12`, the values for the Potency in test [5] and in test [6] were 49.4 µM (active) and 13.9 µM (active), respectively.

Take `CN(C)CCCCCCNC(=O)c1cccc(-c2cc(O)c3ncccc3c2)c1`: the outcome in test [3] was inactive.

For the compound `Cc1nc2c(O)cccc2c(=O)[nH]1`, the call in test [4] was inactive.

In the case of `CS(=O)(=O)CCNCc1nc(-c2ccc3ncnc(Nc4ccc(OCc5cccc(F)c5)c(Cl)c4)c3c2)cs1`, the Potency entry in test [8] is “inactive”.

Take `CN1CCN(CCC=C2c3ccccc3Sc3ccc(S(=O)(=O)N(C)C)cc32)CC1`: the Potency result in [9], in test [10] and in [7] was “inactive” each time. For the same compound, the Potency was 8.91 µM (active) with ATS189; 12.6 µM (active) in the test on CP191; 8.49 µM (active) with DIV14; 9.53 µM (active) in the test on DIV17; 12.6 µM (active) with P93_24; 8.91 µM (active) in the test with TAB165.

`CC(C)=CCC/C(C)=C/CC/C(C)=C/CSc1ccccc1C(=O)O`: the Potency entry in test [9] and in test [10] was “inactive” each time.

With `O=c1[nH]ccc2c(S(=O)(=O)N3CCCNCC3)cccc12`, the Potency entry in test [8] was “inactive”.
